Laboratory results reported in PubChem BioAssay (NCATS).
Inconclusive results are not listed. Activity calls are given as the source filed them. Calls follow the shape of the dose curve; as a rule, active = well fitted curve in the direction sought with a large enough effect; inconclusive = small, poorly fitted or top-dose-only effect, or another doubt; inactive = no such curve, though single readings can be large; an effect the other way counts as inactive or inconclusive.

Assays:
[1] = target: Cellular tumor antigen p53 (Homo sapiens) (UniProt P04637); assay: Primary qHTS for small molecule compounds that upregulate eGFP-tagged delta133p53alpha (in N-terminal) cells. (AID 2060322); details: NCI-H358 eGFP-delta133p53alpha fluorescence, 24 h; activation: active compounds read high;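 also: cells pre-induced with doxycycline then dosed without doxycycline; series mostly up to about 56 µM; 0% = DMSO vehicle and 100% = reference activator; nearly all actives have a fitted effect of over 75% in size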
Chain of Cellular tumor antigen p53 (Homo sapiens) (P04637 whole entry, looked up): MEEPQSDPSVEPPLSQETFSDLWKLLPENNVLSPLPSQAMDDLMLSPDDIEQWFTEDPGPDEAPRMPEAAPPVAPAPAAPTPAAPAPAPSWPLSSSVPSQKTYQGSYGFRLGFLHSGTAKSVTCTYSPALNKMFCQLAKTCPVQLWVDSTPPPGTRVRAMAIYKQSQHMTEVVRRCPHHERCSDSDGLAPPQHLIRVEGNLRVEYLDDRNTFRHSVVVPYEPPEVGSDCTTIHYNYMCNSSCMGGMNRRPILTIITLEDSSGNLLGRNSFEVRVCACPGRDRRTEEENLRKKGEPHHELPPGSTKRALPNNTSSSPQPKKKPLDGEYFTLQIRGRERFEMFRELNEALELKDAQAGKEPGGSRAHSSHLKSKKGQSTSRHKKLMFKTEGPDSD
Method in brief: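 NCI-H358 cells pre-induced 24 h with 10 ng/ml doxycycline for eGFP-delta133p53alpha, plated dox-free and exposed 24 h at 37C to titrated compounds. Fixed, Hoechst-stained; gated GFP peak intensity by laser scanning cytometry, normalized to DMSO (0%) and 57.5 uM 5-azacytidine (100%).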

[2] = target: Aldehyde dehydrogenase, mitochondrial (Homo sapiens) (UniProt P05091); assay: qHTS for Inhibitors of the Aldehyde Dehydrogenase Family (ALDH2) Primary screen (AID 2061308);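 also: plate controls were vehicle for no effect and reference inhibitor for full effect; nearly all actives have a fitted effect of over 55% in size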
[3] = target: Retinaldehyde dehydrogenase 3 (Homo sapiens) (UniProt P47895); assay: qHTS for Inhibitors of the Aldehyde Dehydrogenase Family (ALDH1A3) Primary screen (AID 2061315);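 also: plate controls were DMSO vehicle for no effect and reference inhibitor for full effect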

CC(C)c1ccc2c(c1)C(O)CC1C(C)(C(=O)O)CCCC21C (stereo unspecified)
inactive: activation [1] -6.11% | Potency [2] | Potency [3]

CC(=O)OC1C(O)/C(C)=C\C2C(OC(=O)c3ccccc3)C(C)CC2(OC(C)=O)C(OC(C)=O)C(C)/C=C/C(C)(C)C1OC(C)=O (stereo unspecified)
inactive: activation [1] -20.5% | Potency [2] | Potency [3]

C/C1=C\CCC2=C[C@@H](OC2=O)c2c(C)coc2C1
inactive: activation [1] 13.4% | Potency [2] | Potency [3]

CC1CCC2(C(=O)O)CCC3(C)C(=CCC4C5(C)CCC(O)C(C)(C(=O)O)C5CCC43C)C2C1(C)O (stereo unspecified)
inactive: activation [1] -8.4% | Potency [2] | Potency [3]

Cn1cc(C2=C(c3coc4ccccc34)C(=O)NC2=O)c2cc(Br)ccc21
inactive: activation [1] -23.2% | Potency [2] | Potency [3]

CC1CC[C@]2(C(=O)O)CC[C@]3(C(=O)O)C(=CCC4[C@@]5(C)CC[C@H](OC6OC(C)C(O)C(OC7OC(CO)C(O)C(O)C7O)C6O)C(C)(C)C5CC[C@]43C)C2C1C (stereo partly specified)
inactive: activation [1] -8.04% | Potency [2] | Potency [3]

CCOc1cccc(NC(=O)c2ccc(N3CCCC3)c(C(F)(F)F)c2)c1
inactive: activation [1] 5.67% | Potency [2] | Potency [3]

CCOc1ccc(-c2cc(NC(=O)c3c(F)cccc3F)c(C(=O)O)s2)cc1
inactive: activation [1] 15.7% | Potency [2] | Potency [3]

CCc1cc(S(=O)(=O)O)c2cc(C(C)C)cccc1-2
inactive: activation [1] 4.33% | Potency [2] | Potency [3]

CC(=O)O[C@H]1[C@H](OC(=O)C(C)C)[C@]2(C)OC3(CC[C@]2(C)[C@H]2CCC[C@]4(CO4)[C@]12C)COC(=O)C3 (stereo partly specified)
inactive: activation [1] 1.53% | Potency [2] | Potency [3]

CCC(C)C(=O)O[C@@H]1[C@@H](O)[C@@H](O[C@H]2O[C@H](CO)[C@@H](O)[C@H](O)[C@H]2O)O[C@H](CO)[C@H]1O (stereo partly specified)
inactive: activation [1] -2.29% | Potency [2] | Potency [3]

N#Cc1cccc(-c2nc(-c3cccnc3)no2)c1
inactive: activation [1] -3.34% | Potency [2] | Potency [3]

C=CC(C)(O)CC/C=C(/C)COC(=O)C(C)C1CCC(C)(C=C)O1 (stereo unspecified)
inactive: activation [1] 5.36% | Potency [2] | Potency [3]

O=C(OC[C@H]1O[C@H](O[C@H]2CO[C@H](CO)[C@@H](O)[C@@H]2O)[C@H](O)[C@@H](O)[C@H]1O)c1ccccc1
inactive: activation [1] -4.58% | Potency [2] | Potency [3]

CCOC(=O)c1csc(Nc2ccc(Cl)cc2)n1
inactive: activation [1] -7% | Potency [2] | Potency [3]

COC(=O)[C@H](OC(C)=O)[C@H]1C(C)(C)C(=O)[C@H]2CC3=C4CC(=O)O[C@@H](c5ccoc5)[C@]4(C)CCC3[C@@]1(C)C2=O (stereo partly specified)
inactive: activation [1] 2.68% | Potency [2] | Potency [3]

COCCOCCOc1ccc(C2=N[C@@](C)(C(=O)O)CS2)c(O)c1
inactive: activation [1] 1.67% | Potency [2] | Potency [3]

CC(C)c1ccc(CC(=O)N2CCC[C@@H](c3cccc(OC(C)(C)C(=O)O)c3)C2)cc1
inactive: activation [1] 7% | Potency [2] | Potency [3]

CC1(C)CC[C@]2(C(=O)OC3OC(CO)C(O)C(O)C3O)CC[C@]3(C)C(=CCC4[C@@]5(C)CC[C@H](OC6OC(C(=O)O)C(O)C(OC7OC(CO)C(O)C(O)C7O)C6O)C(C)(C)C5CC[C@]43C)C2C1 (stereo partly specified)
inactive: activation [1] -22.1% | Potency [2] | Potency [3]

CC1C2=CC(=O)OC2(O)CC2C1C(O)CC1C(C)(CO)CCCC21C (stereo unspecified)
inactive: activation [1] -9.16% | Potency [2] | Potency [3]

C=CC/C=C\C/C=C\CCCCCCCc1cccc(O)c1C(=O)O
inactive: activation [1] 8.04% | Potency [2] | Potency [3]

C=C1[C@@H]2CC[C@@]3(C)[C@H](c4ccoc4)OC(=O)C[C@]13O[C@H]1CC(=O)C(C)(C)[C@H](CC(=O)OC)[C@]12C
inactive: activation [1] -26.7% | Potency [2] | Potency [3]

C=C1C[C@]23C[C@H]1CC[C@H]2[C@@]12CC[C@H](O)[C@@](C)(C(=O)O1)[C@H]2[C@@H]3C(=O)O
inactive: activation [1] 5.34% | Potency [2] | Potency [3]

COc1ccc(-n2[nH]c3c(cnc4ccccc43)c2=O)cc1
inactive: activation [1] -9.55% | Potency [2] | Potency [3]

CCOc1nc(NC(=O)Cc2cc(OC)ccc2OC)cc(N)c1C#N
inactive: activation [1] 15% | Potency [2] | Potency [3]

COC(=O)C1(C)CCCC2(C)c3ccc(C(C)C)cc3C(O)C(O)C12 (stereo unspecified)
inactive: activation [1] -14.3% | Potency [2] | Potency [3]

CC1OC(O[C@H]2CC[C@@]3(C)C(CC[C@]4(C)C3CC=C3C5CC(C)(C)CC[C@]5(C(=O)OC5OC(CO)C(OC6OCC(OC7OCC(O)C(O)C7O)C(O)C6O)C(O)C5O)CC[C@]34C)C2(C)C)C(O)C(O)C1OC1OC(CO)C(O)C(OC2OC(CO)C(O)C(O)C2O)C1O (stereo partly specified)
inactive: activation [1] 9.16% | activity change, negative = inhibition [2] 8.06% [at 11.2 µM] | activity change, negative = inhibition [3] 8.31% [at 11.2 µM]
